Source: PubChem BioAssay (Tox21)
A number with no mark means an inactive call. Activity calls are given as the source filed them. Calls follow the shape of the dose curve; as a rule, active = well fitted activation curve with a large enough effect in the repeat runs; inconclusive = weak or mixed curves; inactive = flat fitted curve, though single readings scatter.

Test: A CellTox Green Cytotoxicity Assay to monitor cytotoxicity in HEK293 cells - 0 hour (AID 1224869); also: nearly all actives have a fitted effect of over 50% in size
Settings: CellTox Green fluorescence; series mostly up to 76.8 µM; cytotoxicity: at the top concentration
Method in brief: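 Real-time, in one plate: 600 HEK293 cells/well with dead-cell DNA dye, pinned compound after 5 h, 37 C incubation over 40 h; viable cells give no appreciable fluorescence.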
% is scaled to controls: 0 for no effect and ±100 for the full control effect.

SMILES	cytotoxicity	Potency
Clc1cccnc1	0.535%	–
C=C[C@](C)(O)CC[C@@H]1[C@@]2(C)CCCC(C)(C)[C@@H]2CC[C@@]1(C)O	-6.19%	–
CC(O)C#CC(C)O (stereo not drawn)	8.18%	–
Clc1ccc(C(Cn2ccnc2)OCc2c(Cl)cccc2Cl)c(Cl)c1 (stereo not drawn)	11.4% [at 35.3 µM]	–
Cc1nc(Nc2ncc(C(=O)Nc3c(C)cccc3Cl)s2)cc(N2CCN(CCO)CC2)n1	-4.83% [at 35.3 µM]	–
Clc1nc2ccccc2s1	0.0925%	–
COCC(=O)O[C@]1(CCN(C)CCCc2nc3ccccc3[nH]2)CCc2cc(F)ccc2[C@@H]1C(C)C	0.585% [at 35.3 µM]	–
O=C(O)CCn1c2c(c3ccccc31)C[C@H](NS(=O)(=O)c1ccc(F)cc1)CC2	1.88% [at 35.3 µM]	–
CC(C)=CC1CC(C)CCO1 (stereo not drawn)	1.31%	–
CCC(=O)CC(C)CC (stereo not drawn)	6.34% [at 0.29 µM]	–
CCOC(=O)N1CCC(=C2c3ccc(Cl)cc3CCc3cccnc32)CC1	–	inactive
Cc1ccc(CCn2c3c(c4cc(Cl)ccc42)CN(C)CC3)cn1	3.34% [at 35.3 µM]	–
Clc1ccccc1CN1CCc2sccc2C1	1.21% [at 35.3 µM]	–
Cc1cn[nH]c1	-2.97% [at 35.3 µM]	–
CCOB(OCC)OCC	-13.2%	–
CCCCC(CC)COC(=O)c1ccc(O)cc1 (stereo not drawn)	–	inactive
CC(=O)Nc1ccc(O)cc1	–	inactive
NC(=O)c1nc(-c2cccc(-c3cc(F)ccc3OCC(F)(F)C(F)(F)F)c2)n[nH]1	6.37%	–
C=CC(=C)CCC=C(C)C	0.273%	–
c1ccc(Sc2ccccc2)cc1	0.177%	–
CC(CN(C)C)CN1c2ccccc2CCc2ccccc21 (stereo not drawn)	-10.9% [at 35.3 µM]	–
CN(C)CCCN1c2ccccc2CCc2ccccc21	–	inactive
CCOC(=O)C1=C(C)NC(C)=C(C(=O)OCC)C1c1ccccc1/C=C/C(=O)OC(C)(C)C	1.08% [at 35.3 µM]	–
